Measured values reported in PubChem BioAssay (NCI).
Compounds without any hit were thinned out: in the full panel of roughly 83,000, 20% have a hit.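 The endpoint reported here, percent growth, reads 100 for growth as untreated, 0 for no net growth and -100 for all cells dead.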 Calls of active or inactive are those of the source. Rule for the calls: active = growth percent below 10; inactive = the rest.

Key:
Assay in all cases: NCI-60 one-dose screen, 48 h (100 = growth as untreated, 0 = no growth, -100 = all killed)
SR leukemia = conditions: 10 µM unless noted
RPMI-8226 leukemia = conditions: 10 µM unless noted
OVCAR-8 ovarian = conditions: 10 µM unless noted
OVCAR-5 ovarian = conditions: 10 µM unless noted
OVCAR-4 ovarian = conditions: 10 µM unless noted
SK-OV-3 ovarian = conditions: 10 µM unless noted
IGROV1 ovarian = conditions: 10 µM unless noted
OVCAR-3 ovarian = conditions: 10 µM unless noted
HS 578T breast = conditions: 10 µM
NCI/ADR-RES ovarian = conditions: 10 µM unless noted
T-47D breast = conditions: 10 µM unless noted
BT-549 breast = conditions: 10 µM unless noted
MDA-MB-435 melanoma = conditions: 10 µM unless noted
SW-620 colon = conditions: 10 µM unless noted
MCF7 breast = conditions: 10 µM unless noted
HCT-116 colon = conditions: 10 µM unless noted
HCC-2998 colon = conditions: 10 µM unless noted
KM12 colon = conditions: 10 µM unless noted

Measured: growth

COc1ccc(NC(=O)/C=C/c2ccc(Cl)c(Cl)c2)cn1
inactive: SR leukemia 95.2% | RPMI-8226 leukemia 49.7% | OVCAR-8 ovarian 61.1% | OVCAR-5 ovarian 84.6% | OVCAR-4 ovarian 20.5% | SK-OV-3 ovarian 101% | IGROV1 ovarian 67.8% | OVCAR-3 ovarian 96.6% | HS 578T breast 92.6% | T-47D breast 71% | BT-549 breast 67.1% | MDA-MB-435 melanoma 91.1% | SW-620 colon 104% | MCF7 breast 71.7% | HCT-116 colon 84.8% | HCC-2998 colon 118% | KM12 colon 78.2%
active: NCI/ADR-RES ovarian 1.03%

C/C(=N\OC(=O)Nc1cccc(Cl)c1)c1ccccc1
inactive: SR leukemia 74% | RPMI-8226 leukemia 95.8% | OVCAR-8 ovarian 104% | OVCAR-5 ovarian 91% | OVCAR-4 ovarian 94.7% | SK-OV-3 ovarian 108% | IGROV1 ovarian 115% | OVCAR-3 ovarian 113% | HS 578T breast 86.4% | NCI/ADR-RES ovarian 108% | T-47D breast 95.9% | BT-549 breast 105% | MDA-MB-435 melanoma 93.1% | SW-620 colon 95.3% | MCF7 breast 88.1% | HCT-116 colon 103% | HCC-2998 colon 116% | KM12 colon 109%

COc1cc2nccc(Oc3ccc(NC(=O)C4(C(=O)Nc5ccc(F)cc5)CC4)cc3)c2cc1OC(=O)c1ccc(N)cc1
inactive: RPMI-8226 leukemia 10.4% | OVCAR-8 ovarian 51.9% | OVCAR-5 ovarian 31% | OVCAR-4 ovarian 51.7% | SK-OV-3 ovarian 69.6% | IGROV1 ovarian 60.7% | OVCAR-3 ovarian 47.5% | NCI/ADR-RES ovarian 35.5% | T-47D breast 19.5% | BT-549 breast 36.1% | MDA-MB-435 melanoma 33.2% | SW-620 colon 33.5% | MCF7 breast 23.8% | HCT-116 colon 23.1% | HCC-2998 colon 25.8% | KM12 colon 12.3%
active: SR leukemia 9.85% | HS 578T breast -16.9%

CCN(CC)CCCC(C)Nc1cnc(C(=O)Nc2cc(C)cc3cccnc23)cn1 (stereo unspecified)
inactive: SR leukemia 81.9% | RPMI-8226 leukemia 78% | OVCAR-8 ovarian 86.9% | OVCAR-5 ovarian 97.6% | OVCAR-4 ovarian 58.8% | SK-OV-3 ovarian 104% | IGROV1 ovarian 68.7% | OVCAR-3 ovarian 20.5% | HS 578T breast 79.9% | NCI/ADR-RES ovarian 92.7% | T-47D breast 32.6% | BT-549 breast 93.3% | MDA-MB-435 melanoma 83.7% | SW-620 colon 75.3% | MCF7 breast 57.3% | HCT-116 colon 18% | HCC-2998 colon 89.8% | KM12 colon 97.9%

c1ccc(C(Nc2ccccn2)(c2ccccc2)c2ccccc2)cc1
inactive: SR leukemia 97% | RPMI-8226 leukemia 34.7% | OVCAR-8 ovarian 70.4% | OVCAR-5 ovarian 77.6% | OVCAR-4 ovarian 79.9% | SK-OV-3 ovarian 67.5% | IGROV1 ovarian 88.7% | OVCAR-3 ovarian 82% | HS 578T breast 93.4% | NCI/ADR-RES ovarian 63.3% | T-47D breast 72.7% | BT-549 breast 99.2% | MDA-MB-435 melanoma 96.5% | SW-620 colon 84.4% | MCF7 breast 62.4% | HCT-116 colon 65.7% | HCC-2998 colon 82.6% | KM12 colon 71.9%

CCCCCCCCCCCCCCCCS(=O)(=O)Nc1cc(C(=O)NN)cc(C(=O)NN)c1
inactive: SR leukemia 56.9% | RPMI-8226 leukemia 68% | OVCAR-8 ovarian 77.5% | OVCAR-5 ovarian 68.3% | OVCAR-4 ovarian 48.1% | SK-OV-3 ovarian 69.8% | IGROV1 ovarian 66.3% | OVCAR-3 ovarian 47.2% | HS 578T breast 81.2% | NCI/ADR-RES ovarian 102% | T-47D breast 42% | BT-549 breast 61.5% | MDA-MB-435 melanoma 89.9% | SW-620 colon 96% | MCF7 breast 72.1% | HCT-116 colon 71.3% | HCC-2998 colon 48.2% | KM12 colon 73%

CNC(=O)c1cc(Oc2ccc(NC(=O)c3[nH]c(SC)nc3-c3ccc(F)cc3)cc2)ccn1
inactive: SR leukemia 63.1% | RPMI-8226 leukemia 43.8% | OVCAR-8 ovarian 69.1% | OVCAR-5 ovarian 99.9% | OVCAR-4 ovarian 60.8% | SK-OV-3 ovarian 34.1% | IGROV1 ovarian 55% | OVCAR-3 ovarian 88.2% | HS 578T breast 75.7% | NCI/ADR-RES ovarian 67.4% | T-47D breast 37% | BT-549 breast 85.3% | MDA-MB-435 melanoma 21.2% | SW-620 colon 90.3% | MCF7 breast 66.4% | HCT-116 colon 62.9% | HCC-2998 colon 96.9% | KM12 colon 19.4%

N=c1n(Cc2ccccc2)c(N)cc(=O)n1Cc1ccccc1
inactive: RPMI-8226 leukemia 42.6% | OVCAR-8 ovarian 20% | OVCAR-5 ovarian 68.8% | OVCAR-4 ovarian 34.1% | SK-OV-3 ovarian 21.4% | IGROV1 ovarian 37.9% | NCI/ADR-RES ovarian 10.6% | T-47D breast 26.7% | MDA-MB-435 melanoma 37.2% | SW-620 colon 20.7% | MCF7 breast 23.4% | HCC-2998 colon 67.4% | KM12 colon 39.2%
active: SR leukemia 1.6% | OVCAR-3 ovarian 0.156% | HS 578T breast -1.73% | BT-549 breast 3.02% | HCT-116 colon 8.12%

Clc1ccc(Nc2ncnc3c2sc2ncccc23)cc1
inactive: SR leukemia 10.4% | RPMI-8226 leukemia 38.2% | OVCAR-8 ovarian 12.2% | OVCAR-5 ovarian 58.2% | OVCAR-4 ovarian 85.4% | SK-OV-3 ovarian 28.6% | IGROV1 ovarian 66.2% | OVCAR-3 ovarian 56.6% | HS 578T breast 86.8% | NCI/ADR-RES ovarian 19.1% | T-47D breast 33.5% | BT-549 breast 49.1% | MDA-MB-435 melanoma 36.2% | SW-620 colon 46.6% | MCF7 breast 19.5% | HCT-116 colon 28% | HCC-2998 colon 61.9% | KM12 colon 56.2%

C/C(=N\OC(=O)Nc1ccccc1)c1ccccc1
inactive: SR leukemia 81.5% | RPMI-8226 leukemia 99.1% | OVCAR-8 ovarian 106% | OVCAR-5 ovarian 98.4% | OVCAR-4 ovarian 92.9% | SK-OV-3 ovarian 115% | IGROV1 ovarian 106% | OVCAR-3 ovarian 108% | HS 578T breast 85.1% | NCI/ADR-RES ovarian 107% | T-47D breast 104% | BT-549 breast 99.9% | MDA-MB-435 melanoma 95.1% | SW-620 colon 98.2% | MCF7 breast 95% | HCT-116 colon 105% | HCC-2998 colon 117% | KM12 colon 107%

COc1ccc(-c2nn(-c3cccc(Cl)c3)cc2/C=C2\C(=N)N(c3ccccc3)N=C2N)cc1
inactive: SR leukemia 17.9% | RPMI-8226 leukemia 47.3% | OVCAR-8 ovarian 42.3% | OVCAR-5 ovarian 39.8% | OVCAR-4 ovarian 71.6% | SK-OV-3 ovarian 91.3% | IGROV1 ovarian 27.9% | OVCAR-3 ovarian 38.8% | HS 578T breast 82.1% | NCI/ADR-RES ovarian 34.7% | T-47D breast 28.6% | BT-549 breast 101% | MDA-MB-435 melanoma 31.3% | SW-620 colon 32.5% | MCF7 breast 26.6% | HCT-116 colon 51.3%
active: HCC-2998 colon 0.0499% | KM12 colon -25.2%

COc1c(C(=O)/C=C/c2ccc(C)o2)c(O)cc2occc12
inactive: SR leukemia 42.8% | RPMI-8226 leukemia 82.5% | OVCAR-8 ovarian 84.8% | OVCAR-5 ovarian 107% | OVCAR-4 ovarian 80.9% | SK-OV-3 ovarian 88.6% | IGROV1 ovarian 69.3% | OVCAR-3 ovarian 47.6% | HS 578T breast 65.8% | NCI/ADR-RES ovarian 52.2% | T-47D breast 66.6% | BT-549 breast 67.5% | SW-620 colon 32.1% | MCF7 breast 38.5% | HCT-116 colon 52.8% | HCC-2998 colon 79.4% | KM12 colon 45.4%
active: MDA-MB-435 melanoma -28.3%

Cc1ccc(CSCc2ccc(C(=O)NC3CC3)o2)cc1
inactive: SR leukemia 18.2% | RPMI-8226 leukemia 52.1% | OVCAR-8 ovarian 72% | OVCAR-5 ovarian 76.3% | OVCAR-4 ovarian 69.1% | SK-OV-3 ovarian 108% | IGROV1 ovarian 89.2% | OVCAR-3 ovarian 74.6% | HS 578T breast 92.2% | NCI/ADR-RES ovarian 64.3% | T-47D breast 48.4% | BT-549 breast 97.9% | MDA-MB-435 melanoma 77.7% | SW-620 colon 66.2% | MCF7 breast 25% | HCT-116 colon 81.1% | HCC-2998 colon 31.6% | KM12 colon 46.4%

CNC(=O)c1cc(Oc2ccc(NC(=O)c3nc(S(C)(=O)=O)sc3-c3ccc(F)cc3)cc2)ccn1
inactive: SR leukemia 88% | RPMI-8226 leukemia 15.9% | OVCAR-8 ovarian 102% | OVCAR-5 ovarian 107% | OVCAR-4 ovarian 91.7% | SK-OV-3 ovarian 118% | IGROV1 ovarian 100% | OVCAR-3 ovarian 50% | HS 578T breast 101% | NCI/ADR-RES ovarian 94.7% | T-47D breast 26.3% | BT-549 breast 105% | MDA-MB-435 melanoma 98.2% | SW-620 colon 104% | MCF7 breast 29.5% | HCC-2998 colon 80.2% | KM12 colon 25.3%

CCc1ccc2c(c1)N(CCO)C1=C(C(=O)OC1)C2c1cccc(Br)c1 (stereo unspecified)
inactive: SR leukemia 28.6% | RPMI-8226 leukemia 24.7% | OVCAR-8 ovarian 33.7% | OVCAR-5 ovarian 36.4% | OVCAR-4 ovarian 59.9% | SK-OV-3 ovarian 28.1% | IGROV1 ovarian 39.3% | T-47D breast 47.5% | BT-549 breast 46.6% | SW-620 colon 26.8% | MCF7 breast 21.1% | HCT-116 colon 26.9% | KM12 colon 19.2%
active: OVCAR-3 ovarian -10.6% | HS 578T breast 3.25% | NCI/ADR-RES ovarian 9.74% | MDA-MB-435 melanoma -62.5%

CCOC(CN1CCN(CC(C)C(=O)c2ccccc2)CC1)c1ccccc1 (stereo unspecified)
inactive: SR leukemia 99.3% | RPMI-8226 leukemia 88.8% | OVCAR-8 ovarian 104% | OVCAR-5 ovarian 110% | OVCAR-4 ovarian 93.4% | SK-OV-3 ovarian 105% | IGROV1 ovarian 104% | OVCAR-3 ovarian 112% | HS 578T breast 115% | NCI/ADR-RES ovarian 106% | T-47D breast 92.8% | BT-549 breast 115% | MDA-MB-435 melanoma 102% | SW-620 colon 106% | MCF7 breast 80.6% | HCC-2998 colon 115% | KM12 colon 104%

Cc1ccc2cc3c(NC(=O)c4cccnc4)nn(C)c3nc2c1
inactive: SR leukemia 95.8% | RPMI-8226 leukemia 76.3% | OVCAR-8 ovarian 94.6% | OVCAR-5 ovarian 102% | OVCAR-4 ovarian 97.1% | SK-OV-3 ovarian 94.2% | IGROV1 ovarian 80.6% | OVCAR-3 ovarian 91.1% | HS 578T breast 96% | NCI/ADR-RES ovarian 95% | T-47D breast 69.6% | BT-549 breast 97.4% | MDA-MB-435 melanoma 95.5% | SW-620 colon 92.5% | MCF7 breast 81.6% | HCT-116 colon 86.2% | HCC-2998 colon 91% | KM12 colon 85.6%

Cc1ccccc1CNc1ncnc2[nH]ncc12
active: IGROV1 ovarian -19.4%
inactive: SR leukemia 60.9% | RPMI-8226 leukemia 88.5% | OVCAR-8 ovarian 59.7% | OVCAR-5 ovarian 89.6% | OVCAR-4 ovarian 78% | SK-OV-3 ovarian 100% | OVCAR-3 ovarian 117% | HS 578T breast 165% | NCI/ADR-RES ovarian 106% | T-47D breast 96.9% | BT-549 breast 105% | MDA-MB-435 melanoma 90.3% | SW-620 colon 114% | MCF7 breast 104% | HCT-116 colon 100% | HCC-2998 colon 105% | KM12 colon 112%
